Test results as given in ChEMBL document CHEMBL3988442, “University of Dundee, Small-Polar-MMV Screening Library” (2021).
The campaign covered roughly 66,000 compounds. About 960 (1.5%) showed an effect of 50% or more. The sample as a whole holds a higher share of strong results than the screen did.

System: Trypanosoma brucei
Assay: Trypanosoma brucei 72 hour study
Type: functional, organism-based
Set-up: scale not given: in the data most compounds retested in dose-response had high values

Cc1cc(C)c2cc(CNC3CCCCC3)c3nn(C)c(=O)n3c2c1
Percent Effect (30.3 µM, […]): 100.6%

CC(C)Nc1oc(-c2ccc(S(=O)(=O)N(C)C)o2)nc1C#N
Percent Effect (30 µM, 30.03 µM): -8.182%

CCCN(C(=O)c1ccncc1)c1nc2c(s1)CCc1c-2cnn1C
Percent Effect (30.3 µM, […]): 55.53%

Cc1ccc(CN2C[C@H](NC(=O)c3nccn3C)[C@H]3OCCC[C@H]32)o1
Percent Effect (30.3 µM, […]): -18.85%

COCC(=O)NCc1cnc(C)nc1-c1cn(C)c2ccc(OC)cc12
Percent Effect (30.3 µM, […]): -5.457%

O=C(NCC1CCOCC1)[C@H]1C[C@@H]2CCN(c3nncs3)C[C@@H]2O1.O=C(O)C(F)(F)F
Percent Effect (30.3 µM, […]): -23.29%

CO[C@H]1CCN(c2nnc(C)s2)C[C@@H]1Cc1ccccc1.O=C(O)C(F)(F)F
Percent Effect (30.3 µM, […]): 12.72%

Cc1nc(CN2CCCC(CCc3cccc(C(F)(F)F)c3)C2)co1 (stereo not given)
Percent Effect (30.3 µM, […]): 40.44%

Cl.O=c1c2sccc2nc2n1CCN(Cc1ccc(F)c(F)c1)CC2
Percent Effect (30.3 µM, […]): 15.73%

CC(=O)N1CCC(CCc2ccnc(NC(=O)c3ccccn3)c2)CC1
Percent Effect (30.3 µM, […]): 56.75%

Cc1ccc(CN2CC[C@H]3C[C@H](C(=O)N(C)C)O[C@H]3C2)cc1.O=C(O)C(F)(F)F
Percent Effect (30 µM, 30.03 µM): 45.02%

CC(C)CNc1cc(-c2c[nH]nc2C2CCN(C(=O)C3CC3)C2)ccn1 (stereo not given)
Percent Effect (30.3 µM, […]): 100.1%

Cc1cc2c(=O)n(CC(=O)N3CCn4cccc4C3C(C)C)cnc2s1 (stereo not given)
Percent Effect (30.3 µM, […]): -7.761%

Cc1cc(NC(=O)c2ccc(CN3CC[C@H](O)C3)cc2)ccc1F
Percent Effect (30.3 µM, […]): 41.32%

Cc1ncsc1CN1C[C@@H]2COC[C@]2(C(=O)NCC2CC2)C1.O=C(O)C(F)(F)F
Percent Effect (30 µM, 30.03 µM): -10.84%

O=C(CCc1ccco1)N1CCCC(n2cccn2)C1 (stereo not given)
Percent Effect (30.3 µM, […]): 12.32%

CN1CCN(C(=O)C2CCN(c3cccnn3)C2)CC1 (stereo not given)
Percent Effect (30.3 µM, […]): 1.766%

COc1cc(N2CCO[C@H]3[C@@H](Oc4cccnc4)CC[C@@H]32)ncn1.O=C(O)C(F)(F)F.O=C(O)C(F)(F)F
Percent Effect (30 µM, 30.03 µM): -15.67%

O=C(NC1CCCC1)C1Cc2nc(-c3ccsc3)sc2N1CC1CC1 (stereo not given)
Percent Effect (30.3 µM, […]): 33.5%

FC1(F)CCN(Cc2cccnc2)CC12CCN(c1ccccc1)C2.O=C(O)C(F)(F)F.O=C(O)C(F)(F)F.O=C(O)C(F)(F)F (stereo not given)
Percent Effect (30.3 µM, […]): 100.3%

CN(CCc1ccccn1)C(=O)c1cccs1.Cl
Percent Effect (30 µM, 30.03 µM): -41.89%

Fc1cnc(N2C[C@@H]3COC[C@]3(COc3ccccn3)C2)nc1.O=C(O)C(F)(F)F.O=C(O)C(F)(F)F
Percent Effect (30.3 µM, […]): -2.43%

Cl.Fc1ccccc1Cn1c(C2CCNCC2)cc2cccnc21
Percent Effect (30.3 µM, […]): 37.09%

CN1CC[C@]2(CN(CC3CCOCC3)C[C@H]2c2ccccc2)C1=O.O=C(O)C(F)(F)F
Percent Effect (30.3 µM, […]): -1.885%

CC(C)N1CCCC1c1cc(CO)[nH]n1.O=CO (stereo not given)
Percent Effect (30.3 µM, […]): -7.818%
